# Data: PubChem BioAssay (Tox21)
# Unmarked numbers belong to inactive results. Results filed as inconclusive are left out. Entries that show only a call come without a potency. Activity calls are given as the source filed them. Unless noted, the call rests on the fitted dose curve; in most records, active means well fitted curve in the direction sought with a large enough effect in the repeat runs; inconclusive means weak or mixed curves; inactive means no such curve, though single readings can be large; an effect the other way counts as inactive or inconclusive.
# Key:
# [1] = qHTS assay to identify small molecule antagonists of the TGF-beta/Smad signaling pathway - cell viability counter screen (AID 1346824); further: nearly all actives have a fitted effect of over 50% in size
# How it was run: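 SBE-bla HEK 293T cells were plated overnight at 37 C, then given compounds in DMSO plus TGF-beta1 (added as 0.25 ng/mL solution) for 5 hr. After the bla read, CellTiter-Glo was added to the same wells and luminescence read after 30 min at room temperature.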
# [2] = qHTS assay to identify small molecule agonists of the TGF-beta/Smad signaling pathway - cell viability counter screen (AID 1346829); further: top concentration of the series differs between compounds; nearly all actives have a fitted effect of over 45% in size
# How it was run: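 CellTiter-Glo luminescence readout; SBE-bla HEK 293T cells, overnight plating, compound 5 hr at 37 C/5% CO2, then bla substrate 2 hr RT, then CellTiter-Glo 30 min RT.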
# [3] = qHTS assay to identify small molecule agonists of the TGF-beta/Smad signaling pathway (AID 1346859; active means well fitted activation curve with a large enough effect in the signal ratio in the repeat runs, not every such curve was filed as active; the % refers to the signal ratio; further: series mostly up to about 77 µM)
# How it was run: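 Each well held 4,000 SBE-bla HEK 293T cells incubated overnight before compound addition; 5 hr later the cleavable FRET substrate went on for 2 hr at room temperature, and fluorescence was read at two emissions.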
# [4] = target: Thyrotropin-releasing hormone receptor (Homo sapiens) (UniProt P34981); experiment: qHTS assay to identify small molecule antagonists of the thyrotropin-releasing hormone receptor (TRHR) signaling pathway (AID 1346877; active means well fitted inhibition curve with a large enough effect in the repeat runs, not every such curve was filed as active; further: series mostly up to about 51 µM)
# How it was run: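 HEK293/TRHR cells, 18 h, 37 °C; Ca2+ dye 2 h; cpd 5 min RT; TRH 1 nM final; fluorescence read 3 min, 1 s intervals; 15 concs, triplicate.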
# [5] = target: Thyrotropin-releasing hormone receptor (Homo sapiens) (UniProt P34981); experiment: qHTS assay to identify small molecule agonists of the thyrotropin-releasing hormone receptor (TRHR) signaling pathway (AID 1346891; calls by dose curve; further: series mostly up to about 58 µM)
# How it was run: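 Screening of agonists relied on calcium signalling in HEK293 cells expressing human TRHR: dye loading 2 h at 37 °C preceded compound addition and a 3-min fluorescence time course.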
# [6] = Human pregnane X receptor (PXR) small molecule agonists, qHTS cell viability counter screen (AID 1346977); further: nearly all actives have a fitted effect of over 50% in size
# How it was run: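 Tox21 qHTS format; PXR-Luc HepG2, 2,000/well, charcoal-stripped FBS 5%. Cpd exposure 24hr. Read: CellTiter-Fluor fluorescence, multiplexed with luciferase.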
# [7] = Caspase-3/7 induction in HepG2 cells by small molecules, qHTS assay (AID 1346978); further: nearly all actives have a fitted effect of over 15% in size
# How it was run: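 Wild-type HepG2 cells (2,000/well) were settled 5 h at 37 C, 5% CO2, then exposed to compounds in DMSO for 17 h. Caspase-3/7 activity was read by luminescence 30 min after adding Caspase-Glo 3/7 reagent at room temperature.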
# [8] = Caspase-3/7 induction in CHO-K1 cells by small molecules, qHTS cell viability counter screen (AID 1346979); further: nearly all actives have a fitted effect of over 35% in size
# How it was run: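 CellTiter-Fluor viability check, qHTS format: wild-type CHO-K1, 16hr compound treatment, 1hr reagent incubation, fluorescence read.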
# [9] = Caspase-3/7 induction in CHO-K1 cells by small molecules, qHTS assay (AID 1346980); further: nearly all actives have a fitted effect of over 15% in size
# How it was run: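 Wild-type cells were seeded at 1,500 per well and settled 5 hr at 37 C, 5% CO2, then exposed to DMSO-dissolved compounds for 17 hr. Caspase-Glo 3/7 reagent was added, and luminescence was read after 30min at room temperature.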
# [10] = Caspase-3/7 induction in HepG2 cells by small molecules, qHTS cell viability counter screen (AID 1346981); further: series mostly up to about 92 µM; nearly all actives have a fitted effect of over 30% in size
# How it was run: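 Fluorescence read-out of live-cell protease activity (CellTiter-Fluor) after 1 hr with reagent. This was measured in the same wells as the caspase-3/7 luminescence, on HepG2 cells exposed to DMSO-dissolved compounds for 16 hr at 37 C.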
# [11] = target: Nuclear receptor subfamily 1 group I member 2 (Homo sapiens) (UniProt O75469); experiment: Human pregnane X receptor (PXR) small molecule agonists, qHTS assay (AID 1346982); further: nearly all actives have a fitted effect of over 35% in size; further: potency means the concentration at half of the fitted maximal effect
# How it was run: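 HepG2 PXR-Luc reporter line, 5% charcoal-stripped FBS; 5 hr pre-incubation, compound (DMSO) 24 hr at 37 C/5% CO2; ONE-Glo 30 min RT; luminescence read-out.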
# [12] = target: Nuclear receptor subfamily 1 group I member 2 (Rattus norvegicus) (UniProt Q9R1A7); experiment: Rat pregnane X receptor (rPXR) activation by small molecules, qHTS assay (AID 1346983); details: rPXR luciferase reporter cells, One-Glo luminescence, 24 h; active compounds read high; further: nearly all actives have a fitted effect of over 20% in size
# How it was run: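 Cell-based rPXR luciferase reporter assay, 2,000 cells per well, rested 5hr at 37 C before compound addition in DMSO, then 24 hr at 37 C. One-Glo reagent was added and luminescence read after 30 min at room temperature.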
# [13] = target: Nuclear receptor subfamily 1 group I member 2 (Homo sapiens) (UniProt O75469); experiment: CYP3A4 induction through human pregnane X receptor (PXR) by small molecules, qHTS assay (AID 1346984); further: nearly all actives have a fitted effect of over 40% in size
# How it was run: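 HepG2-derived DPX-2 line carrying PXR plus a CYP3A4-promoter luciferase reporter; cells plated 5 hr, compound-exposed 24 hr at 37C. CYP3A4 activity probed with 3uM (final) Luciferin-IPA for 3hr, then luciferase read after One-Glo.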
# [14] = target: Cytochrome P450 2D6 (Homo sapiens) (UniProt P10635); experiment: Cytochrome P450 Family 2 Subfamily D Member 6 (CYP2D6) small molecule antagonists: luciferase reporter qHTS assay (AID 1671196); further: nearly all actives have a fitted effect of over 50% in size; further: potency means the concentration at half of the fitted maximal effect
# How it was run: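 Luminogenic proluciferin substrate, CYP2D6 enzyme; 10 min RT preincubation with compound, NADPH regeneration system added, 1 h RT. Stop/detection reagent, 20 min RT, luminescence read (RLU). Signal proportional to CYP activity.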
# [15] = target: Cytochrome P450 2C19 (Homo sapiens) (UniProt P33261); experiment: Cytochrome P450 Family 2 Subfamily C Member 19 (CYP2C19) small molecule antagonists: luciferase reporter qHTS assay (AID 1671197); further: nearly all actives have a fitted effect of over 65% in size; further: potency means the concentration at half of the fitted maximal effect
# How it was run: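 Enzyme-substrate mix with proluciferin substrate (P450-Glo CYP2C19 system) preincubated with compounds 10 min at room temperature; NADPH regeneration solution added, 37C for 1 h; detection reagent stops reaction, luminescence read after 20 min. Ketoconazole positive control.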
# [16] = target: Cytochrome P450 2C9 (Homo sapiens) (UniProt P11712); experiment: Cytochrome P450 Family 2 Subfamily C Member 9 (CYP2C9) small molecule antagonists: luciferase reporter qHTS assay (AID 1671198); further: nearly all actives have a fitted effect of over 50% in size; further: potency means the concentration at half of the fitted maximal effect
# How it was run: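 CYP2C9 activity was measured with a P450-Glo proluciferin substrate. Enzyme–substrate mix was held with compound for 10 min at room temperature, then NADPH regeneration solution was added for 1 h at 37C. Luciferin product was read as luminescence.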
# [17] = target: Cytochrome P450 1A2 (Homo sapiens) (UniProt P05177); experiment: Cytochrome P450 Family 1 Subfamily A Member 2 (CYP1A2) small molecule antagonists: luciferase reporter qHTS assay (AID 1671199); further: nearly all actives have a fitted effect of over 50% in size; further: potency means the concentration at half of the fitted maximal effect
# How it was run: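 Luminescence readout (relative luminescence units) after luciferin detection reagent, 20 min RT. Preceded by 1 h room-temperature CYP1A2 reaction with NADPH regeneration solution following 10 min compound preincubation with enzyme and proluciferin substrate. Furafylline positive control.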
# [18] = target: Voltage-gated inwardly rectifying potassium channel KCNH2 (Homo sapiens) (UniProt Q12809); experiment: Human Ether-a-go-go-Related Gene (hERG) channel small molecule antagonists: fluorescence cell-based qHTS assay (AID 1671200)
# How it was run: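 Kinetic two-minute fluorescence traces, sampled at 1 s, were collected following thallium stimulus of U2OS cells (1000 per well) that had been cultured overnight at 37 C and loaded with FluxOR II.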
# [19] = target: Cytochrome P450 3A4 (Homo sapiens) (UniProt P08684); experiment: Cytochrome P450 Family 3 Subfamily A Member 4 (CYP3A4) small molecule antagonists: luciferase reporter qHTS assay (AID 1671201); further: nearly all actives have a fitted effect of over 50% in size; further: potency means the concentration at half of the fitted maximal effect
# How it was run: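 Proluciferin-to-luciferin conversion by CYP3A4, NADPH-regenerated, 1 h RT; luminescence read as RLU. Ketoconazole as control.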
# Chain of Cytochrome P450 2C19 (Homo sapiens) (P33261 whole entry, looked up): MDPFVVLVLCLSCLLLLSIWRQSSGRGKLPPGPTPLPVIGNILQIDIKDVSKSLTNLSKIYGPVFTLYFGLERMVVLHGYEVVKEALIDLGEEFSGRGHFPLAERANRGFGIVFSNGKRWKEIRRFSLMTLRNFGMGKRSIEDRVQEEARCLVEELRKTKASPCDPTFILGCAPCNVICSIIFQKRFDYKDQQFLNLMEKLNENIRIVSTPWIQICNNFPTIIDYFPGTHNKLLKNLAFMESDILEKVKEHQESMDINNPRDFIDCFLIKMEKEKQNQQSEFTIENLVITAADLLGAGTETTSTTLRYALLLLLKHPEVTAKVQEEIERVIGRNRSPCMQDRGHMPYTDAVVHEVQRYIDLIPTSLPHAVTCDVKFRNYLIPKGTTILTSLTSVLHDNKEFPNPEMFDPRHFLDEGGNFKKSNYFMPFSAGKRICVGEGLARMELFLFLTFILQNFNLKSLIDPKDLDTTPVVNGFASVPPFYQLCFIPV
# Chain of Cytochrome P450 3A4 (Homo sapiens) (P08684 whole entry, looked up): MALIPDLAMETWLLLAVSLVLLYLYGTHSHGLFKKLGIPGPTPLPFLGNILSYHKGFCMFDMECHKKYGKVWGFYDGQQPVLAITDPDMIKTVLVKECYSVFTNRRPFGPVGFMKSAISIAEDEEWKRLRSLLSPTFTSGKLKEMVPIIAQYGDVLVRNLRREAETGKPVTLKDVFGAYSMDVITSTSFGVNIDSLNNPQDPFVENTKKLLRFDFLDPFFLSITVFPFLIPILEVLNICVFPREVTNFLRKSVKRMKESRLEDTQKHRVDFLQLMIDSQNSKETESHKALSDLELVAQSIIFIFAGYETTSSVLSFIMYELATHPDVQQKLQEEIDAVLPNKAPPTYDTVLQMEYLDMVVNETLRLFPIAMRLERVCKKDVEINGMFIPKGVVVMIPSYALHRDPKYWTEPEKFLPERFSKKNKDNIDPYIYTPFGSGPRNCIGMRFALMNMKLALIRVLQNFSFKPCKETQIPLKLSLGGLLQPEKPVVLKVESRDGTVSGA
# Chain of Thyrotropin-releasing hormone receptor (Homo sapiens) (P34981 whole entry, looked up): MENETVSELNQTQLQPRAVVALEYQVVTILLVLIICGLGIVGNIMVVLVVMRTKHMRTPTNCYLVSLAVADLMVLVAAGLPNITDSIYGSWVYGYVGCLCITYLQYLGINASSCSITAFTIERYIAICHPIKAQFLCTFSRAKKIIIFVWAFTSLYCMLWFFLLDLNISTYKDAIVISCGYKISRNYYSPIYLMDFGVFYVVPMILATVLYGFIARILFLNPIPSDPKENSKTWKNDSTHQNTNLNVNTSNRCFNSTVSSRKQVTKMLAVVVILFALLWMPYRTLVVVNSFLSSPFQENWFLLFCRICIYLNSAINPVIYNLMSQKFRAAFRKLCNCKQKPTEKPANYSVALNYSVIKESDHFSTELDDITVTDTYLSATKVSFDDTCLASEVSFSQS
# Chain of Cytochrome P450 2C9 (Homo sapiens) (P11712 whole entry, looked up): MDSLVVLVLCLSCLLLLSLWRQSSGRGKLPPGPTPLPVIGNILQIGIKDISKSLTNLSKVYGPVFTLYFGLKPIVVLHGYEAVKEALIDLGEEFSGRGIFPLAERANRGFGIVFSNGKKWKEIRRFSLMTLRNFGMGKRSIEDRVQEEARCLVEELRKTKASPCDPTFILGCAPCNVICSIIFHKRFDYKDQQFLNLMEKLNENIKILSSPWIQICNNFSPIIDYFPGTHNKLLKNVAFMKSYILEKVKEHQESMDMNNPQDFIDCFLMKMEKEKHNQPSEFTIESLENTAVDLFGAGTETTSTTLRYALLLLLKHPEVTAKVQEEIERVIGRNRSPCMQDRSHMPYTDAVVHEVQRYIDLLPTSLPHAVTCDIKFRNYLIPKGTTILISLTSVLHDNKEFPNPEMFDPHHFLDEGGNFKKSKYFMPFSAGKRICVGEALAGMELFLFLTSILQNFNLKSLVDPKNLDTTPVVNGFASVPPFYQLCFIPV
# Chain of Cytochrome P450 1A2 (Homo sapiens) (P05177 whole entry, looked up): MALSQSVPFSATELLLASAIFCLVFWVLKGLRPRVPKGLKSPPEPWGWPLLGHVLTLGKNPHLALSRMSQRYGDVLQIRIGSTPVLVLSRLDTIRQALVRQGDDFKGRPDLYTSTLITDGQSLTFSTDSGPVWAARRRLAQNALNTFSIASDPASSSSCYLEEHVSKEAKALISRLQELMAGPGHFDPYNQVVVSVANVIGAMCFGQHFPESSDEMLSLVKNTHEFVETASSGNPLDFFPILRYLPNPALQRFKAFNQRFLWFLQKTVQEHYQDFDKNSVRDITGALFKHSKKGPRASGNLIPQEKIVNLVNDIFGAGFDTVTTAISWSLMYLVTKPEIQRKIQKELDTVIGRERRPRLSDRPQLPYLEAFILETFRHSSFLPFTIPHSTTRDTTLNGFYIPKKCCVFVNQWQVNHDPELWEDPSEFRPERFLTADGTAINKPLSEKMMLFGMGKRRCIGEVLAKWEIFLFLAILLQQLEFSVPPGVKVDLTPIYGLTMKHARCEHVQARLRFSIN
# Chain of Voltage-gated inwardly rectifying potassium channel KCNH2 (Homo sapiens) (Q12809 whole entry, looked up): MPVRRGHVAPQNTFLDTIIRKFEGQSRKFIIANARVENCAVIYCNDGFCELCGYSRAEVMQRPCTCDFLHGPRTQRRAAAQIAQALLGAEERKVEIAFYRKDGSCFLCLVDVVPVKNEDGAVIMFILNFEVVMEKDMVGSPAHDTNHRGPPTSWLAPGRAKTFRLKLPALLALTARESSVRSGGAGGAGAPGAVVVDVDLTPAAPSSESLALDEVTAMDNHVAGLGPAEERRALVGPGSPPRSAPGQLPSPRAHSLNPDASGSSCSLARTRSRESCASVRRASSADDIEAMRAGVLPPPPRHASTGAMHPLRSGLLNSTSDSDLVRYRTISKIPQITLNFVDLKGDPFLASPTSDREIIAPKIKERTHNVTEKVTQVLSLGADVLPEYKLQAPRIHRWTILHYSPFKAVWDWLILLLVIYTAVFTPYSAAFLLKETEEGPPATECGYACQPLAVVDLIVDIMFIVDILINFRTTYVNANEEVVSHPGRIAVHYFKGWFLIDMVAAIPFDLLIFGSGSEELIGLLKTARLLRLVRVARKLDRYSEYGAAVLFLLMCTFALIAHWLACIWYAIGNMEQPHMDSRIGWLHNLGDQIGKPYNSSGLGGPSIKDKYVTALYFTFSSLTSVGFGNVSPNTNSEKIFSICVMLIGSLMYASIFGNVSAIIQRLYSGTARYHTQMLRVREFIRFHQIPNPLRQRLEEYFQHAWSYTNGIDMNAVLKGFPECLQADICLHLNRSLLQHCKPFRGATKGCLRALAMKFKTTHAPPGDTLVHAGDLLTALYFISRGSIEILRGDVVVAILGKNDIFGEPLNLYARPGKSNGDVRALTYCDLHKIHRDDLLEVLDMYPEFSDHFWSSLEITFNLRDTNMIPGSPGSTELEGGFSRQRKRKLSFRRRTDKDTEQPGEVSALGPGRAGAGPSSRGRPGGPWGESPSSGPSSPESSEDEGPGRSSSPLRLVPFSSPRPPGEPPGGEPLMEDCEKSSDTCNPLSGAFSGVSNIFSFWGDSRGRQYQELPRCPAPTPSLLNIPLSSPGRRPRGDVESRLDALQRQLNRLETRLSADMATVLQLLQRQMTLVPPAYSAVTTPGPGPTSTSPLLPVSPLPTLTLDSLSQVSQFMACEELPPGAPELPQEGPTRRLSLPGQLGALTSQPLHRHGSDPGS
# Chain of Nuclear receptor subfamily 1 group I member 2 (Homo sapiens) (O75469 whole entry, looked up): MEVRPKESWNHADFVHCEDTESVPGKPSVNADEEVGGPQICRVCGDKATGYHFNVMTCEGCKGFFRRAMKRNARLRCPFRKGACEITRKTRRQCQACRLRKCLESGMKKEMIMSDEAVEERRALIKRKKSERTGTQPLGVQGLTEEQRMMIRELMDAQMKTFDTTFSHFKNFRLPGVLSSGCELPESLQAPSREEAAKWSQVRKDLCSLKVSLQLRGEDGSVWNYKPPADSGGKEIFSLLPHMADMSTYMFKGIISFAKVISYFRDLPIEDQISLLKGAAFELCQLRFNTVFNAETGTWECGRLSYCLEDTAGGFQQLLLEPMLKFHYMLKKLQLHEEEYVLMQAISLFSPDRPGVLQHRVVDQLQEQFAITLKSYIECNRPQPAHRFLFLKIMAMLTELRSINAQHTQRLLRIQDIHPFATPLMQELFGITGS
# Chain of Cytochrome P450 2D6 (Homo sapiens) (P10635 whole entry, looked up): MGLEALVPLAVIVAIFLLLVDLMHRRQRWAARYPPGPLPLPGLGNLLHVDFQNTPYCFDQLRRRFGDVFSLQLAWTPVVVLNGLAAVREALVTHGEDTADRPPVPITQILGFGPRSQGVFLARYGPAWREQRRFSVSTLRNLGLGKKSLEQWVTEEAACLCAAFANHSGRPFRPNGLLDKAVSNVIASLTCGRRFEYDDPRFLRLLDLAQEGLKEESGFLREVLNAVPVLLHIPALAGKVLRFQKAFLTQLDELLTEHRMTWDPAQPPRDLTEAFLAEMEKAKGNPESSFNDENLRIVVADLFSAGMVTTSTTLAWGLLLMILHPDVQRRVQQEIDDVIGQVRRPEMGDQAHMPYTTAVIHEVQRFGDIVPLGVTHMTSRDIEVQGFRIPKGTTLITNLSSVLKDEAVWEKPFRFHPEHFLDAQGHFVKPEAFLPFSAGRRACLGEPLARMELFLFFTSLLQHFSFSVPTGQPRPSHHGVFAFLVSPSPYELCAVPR
# Chain of Nuclear receptor subfamily 1 group I member 2 (Rattus norvegicus) (Q9R1A7 whole entry, looked up): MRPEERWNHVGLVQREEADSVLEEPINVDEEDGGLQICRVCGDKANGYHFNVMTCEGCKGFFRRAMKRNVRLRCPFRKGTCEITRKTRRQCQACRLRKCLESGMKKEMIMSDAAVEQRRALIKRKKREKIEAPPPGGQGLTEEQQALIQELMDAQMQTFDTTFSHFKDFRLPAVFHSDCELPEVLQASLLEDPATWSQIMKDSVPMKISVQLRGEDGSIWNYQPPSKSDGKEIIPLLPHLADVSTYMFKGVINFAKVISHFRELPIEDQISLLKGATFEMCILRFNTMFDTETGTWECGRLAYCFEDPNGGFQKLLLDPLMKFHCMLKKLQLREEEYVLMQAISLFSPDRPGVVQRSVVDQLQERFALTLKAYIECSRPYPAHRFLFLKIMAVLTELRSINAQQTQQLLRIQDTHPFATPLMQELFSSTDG
Compound,outcome [1],outcome [2],outcome [3],outcome [4],outcome [5],outcome [6],outcome [7],Potency [8],outcome [9],outcome [10],Potency [11],max activation [12],Potency [13],Potency [14],Potency [15],Potency [16],Potency [17],Potency [18],Potency [19]
O=C(NCN1CCOCC1)c1cnccn1,inactive,inactive,inactive,inactive,inactive,inactive,inactive,inactive,inactive,inactive,inactive,-1.75%,inactive,inactive,inactive,inactive,inactive,inactive,inactive
C=CCCCCCCCC,inactive,inactive,inactive,inactive,inactive,inactive,inactive,inactive,inactive,inactive,inactive,,,inactive,inactive,,,inactive,inactive
COS(=O)(=O)O,inactive,inactive,inactive,inactive,inactive,inactive,inactive,inactive,inactive,inactive,inactive,,,inactive,inactive,inactive,,inactive,inactive
CO[Si](CCCn1c(=O)n(CCC[Si](OC)(OC)OC)c(=O)n(CCC[Si](OC)(OC)OC)c1=O)(OC)OC,inactive,inactive,inactive,inactive,inactive,inactive,inactive,inactive,inactive,inactive,inactive,,,inactive,inactive,inactive,inactive,inactive,17.7 µM (active)
[O-][n+]1cccc(/C(Cl)=N/OC[C@@H](O)CN2CCCCC2)c1,inactive,inactive,inactive,inactive,inactive,inactive,inactive,inactive,inactive,inactive,inactive,,,15.5 µM (active),,inactive,inactive,,
CCC(=O)Oc1ccc2c(c1)CC[C@@H]1[C@@H]2CC[C@@]2(C)[C@H]1C[C@@H](OC(=O)CC)[C@@H]2OC(=O)CC,inactive,inactive,inactive,inactive,inactive,inactive,inactive,inactive,inactive,inactive,inactive,,,inactive,27.5 µM (active),24.5 µM (active),inactive,inactive,inactive
O=C(O)[C@H](O)c1ccccc1,inactive,inactive,inactive,inactive,inactive,inactive,inactive,inactive,inactive,inactive,inactive,-3.01%,inactive,,,inactive,inactive,inactive,inactive
Cc1ccc2c(c1)C(=O)c1ccccc1C2=O,inactive,inactive,inactive,inactive,inactive,inactive,inactive,inactive,inactive,inactive,15.3 µM (active),,,28.2 µM (active),11.2 µM (active),12.6 µM (active),,inactive,7.07 µM (active)
O=C(O)CCCCCC(=O)O,inactive,inactive,inactive,inactive,inactive,inactive,inactive,inactive,inactive,inactive,inactive,,,,inactive,inactive,inactive,inactive,inactive
CCCCOC(=O)[C@H](C)O,inactive,inactive,inactive,inactive,inactive,inactive,inactive,inactive,inactive,inactive,inactive,,,inactive,,inactive,inactive,inactive,inactive
Cn1c(=O)c2[nH]c(Br)nc2n(C)c1=O,inactive,inactive,inactive,inactive,inactive,inactive,inactive,inactive,inactive,inactive,inactive,-2.17%,inactive,inactive,inactive,,24.5 µM (active),inactive,inactive
Cc1cccc(Cl)c1,inactive,inactive,inactive,inactive,inactive,inactive,inactive,inactive,inactive,inactive,inactive,,,inactive,,inactive,inactive,inactive,inactive
CCN1CCCC1CN (stereo not given),inactive,inactive,inactive,inactive,inactive,inactive,inactive,inactive,inactive,inactive,inactive,,,inactive,,inactive,inactive,inactive,inactive
CC(=O)C(C)O (stereo not given),inactive,inactive,inactive,inactive,inactive,inactive,inactive,inactive,inactive,inactive,inactive,,,,inactive,inactive,inactive,inactive,inactive
CCC(=O)CC,inactive,inactive,inactive,inactive,inactive,inactive,inactive,inactive,inactive,inactive,inactive,,,,inactive,inactive,,inactive,inactive
CCCCCC(C)O (stereo not given),inactive,inactive,inactive,inactive,inactive,inactive,inactive,inactive,inactive,inactive,inactive,,,inactive,inactive,,inactive,inactive,inactive
